From PubChem BioAssay
This is a sample that favours compounds with a hit; in the whole collection about 12% have one here.
G9a block – inhibitors of human histone lysine methyltransferase G9a | Q96KQ7 | G9a H3K9 monomethylation, AlphaScreen, 2 h | Potency, µM (series often up to 102 µM), for the others: at the top dose activity, negative = inhibition, hits mostly inhibitors | 350,000 tested, 8.8% active; note: % is set by controls: 0 for no effect and ±100 for the full control effect; nearly all actives have a fitted effect of over 75% in size
Target sequence (Q96KQ7 913-1193 limits assumed): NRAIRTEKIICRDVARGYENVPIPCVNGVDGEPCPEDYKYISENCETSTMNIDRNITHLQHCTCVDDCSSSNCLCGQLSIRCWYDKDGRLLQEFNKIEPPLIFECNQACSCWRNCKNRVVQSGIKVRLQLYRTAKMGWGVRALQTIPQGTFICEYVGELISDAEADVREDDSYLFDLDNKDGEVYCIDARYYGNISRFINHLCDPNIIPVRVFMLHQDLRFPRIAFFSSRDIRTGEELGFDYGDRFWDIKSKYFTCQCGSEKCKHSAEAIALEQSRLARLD
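AlphaScreen read-out: biotin-H3K9 peptide (500 nM) methylation by 20 nM enzyme with 20 uM SAM, 2 h at room temperature after 15 min compound preincubation; anti-monomethyl H3K9 antibody plus donor/acceptor beads, 10 min dark.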
BAZ2B block – blocks human BAZ2B; AID 504333; 360,000 tested, 4.4% active; AlphaScreen BAZ2B-H3K14Ac peptide displacement; Q9UIF8; Potency, µM (highest dose often 114 µM), for the others: at the top dose activity change, negative = inhibition, hits mostly inhibitors; note: % is set by controls: 0 for no effect and ±100 for the full control effect; nearly all actives have a fitted effect of over 60% in size
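BAZ2B 50 nM plus b-H3(5-23)K14Ac 50 nM, PBS pH 7.4/0.01% Tween-20, 30 min RT; compound added (max 110 uM), 30 min RT; streptavidin donor/Ni-chelate acceptor beads 10 ug/mL final, 20 min dark; AlphaScreen read.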
JMJD2A Tudor inh – JMJD2A Tudor domain (human) inhibition | AID 504339 | Potency, µM (top dose mostly 114 µM), inactives show top-dose activity change, negative = inhibition, hits mostly inhibitors | 390,000 tested, 4.4% active | AlphaScreen JMJD2A-Tudor / H3K4me3 peptide binding | O75164; note: % is set by controls: 0 for no effect and ±100 for the full control effect; nearly all actives have a fitted effect of over 50% in size
HP1b chromo inh – blocks HP1-beta chromodomain binding to methylated histone tails. Potency, µM (highest dose often 114 µM), for the others: top-dose activity change, negative = inhibition, hits mostly inhibitors. P83916. 390,000 tested, 0.56% active. AlphaScreen HP1-beta / biotin-H3K9me3 peptide binding; note: nearly all actives have a fitted effect of over 70% in size
Target sequence (P83916 whole entry, looked up): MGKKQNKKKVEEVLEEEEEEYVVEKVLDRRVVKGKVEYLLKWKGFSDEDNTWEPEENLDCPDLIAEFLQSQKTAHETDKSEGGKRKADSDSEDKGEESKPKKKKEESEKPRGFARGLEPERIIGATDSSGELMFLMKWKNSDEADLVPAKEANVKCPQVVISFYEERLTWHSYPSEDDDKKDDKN
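AlphaScreen: HP1-beta (50 nM) preformed 30 min with biotin-H3(1-18)K9me3 peptide (50 nM) in PBS pH 7.4, 0.01% Tween-20. Compound added for 30 min at RT, then streptavidin donor/nickel chelate acceptor beads (10 ug/mL) for 30 min.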
Sfp inh – blocks B. subtilis Sfp PPTase activity. Q9F4F7. Biochemical Sfp PPTase activity, qHTS. Potency, µM, inactives show largest response in the series, negative = inhibition, most hits filed as inhibitors. 310,000 tested, 3.5% active;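 note: the enzyme is Sfp with the accession as filed and its product quenches rhodamine fluorescence; 0% = enzyme reaction without inhibitor and -100% = no enzyme wells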
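Compounds were incubated with enzyme (final 15 nM) for 15 min at room temperature before substrate addition started the reaction. Fluorescence at 525 nm excitation, 598 nm emission was recorded immediately and after 30 minutes.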
TDP1 inh – TDP1 (human) enzyme inhibition; AID 485290; 350,000 tested, 0.28% active; recombinant TDP1, AlphaScreen DNA substrate cleavage; Potency, µM (titrated, usually from 130 µM), without a hit: at the highest dose activity change, negative = inhibition, hits mostly inhibitors; note: % is set by controls: 0 for no effect and ±100 for the full control effect; nearly all actives have a fitted effect of over 40% in size
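Recombinant human Tdp1 (E. coli-expressed, 1 nM final) preincubated with compounds 15 min at room temperature, then 5'-biotin/3'-phosphotyrosine-FITC DNA substrate (15 nM final) added for 5 min. AlphaScreen beads (10 ug/ml final) added 10 min; cleavage lowers signal.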
* marks the source's active call; other numbers are inactive results; ? = inconclusive; · = not tested or not shown; ! = not active in a repeat; [ ] = dose if it differs, or a comment. Calls come from the whole dose curve; as a rule, active = well fitted curve in the direction sought with a large enough effect; inconclusive = small, poorly fitted or top-dose-only effect, or another doubt; inactive = no such curve, though single readings can be large; an effect the other way counts as inactive or inconclusive. Potency is the fitted concentration of half-maximal effect.

SMILES	G9a block	BAZ2B block	JMJD2A Tudor inh	HP1b chromo inh	Sfp inh	TDP1 inh
CC(=O)[C@@H]1[C@@H](C(=O)c2ccccc2)[C@]2(C(=O)Nc3ccccc32)[C@H]2C=Cc3cc(F)ccc3N12	8.91µM*	?	-35.9%	-30.8%	-18.7%	0.0%
CC(OC(=O)c1ccc(-c2ccc(O)cc2)cc1)C(=O)NC1CCCCC1C (centres undefined)	4.9%[0.501 µM]	-6.3%	-15.9%	20.2%	·	-1.6%
O=C(O)c1ccc(S(=O)(=O)N2CCc3ccccc3C2)cc1	·	-31.2%	?	41.8%	-9.1%	0.7%
COc1ccc(NC(=O)c2ccccc2SC)cc1	44.7µM*	7.8%	-6.3%	37.4%	-1.6%	-3.6%
C[n+]1ccc(/C=C/c2cccs2)cc1	-36.6%[59 µM]	-23.2%	-15.1%	20.5%	-1.9%	5.0%
O=c1c2ccccc2[nH]c2ccc(O)cc12	39.8µM*	56.2µM*	?	?	-24.8%	39.8µM*
Cn1c(N)nc2nc[nH]c2c1=S	·	·	39.8µM*	46.0%	·	·
Brc1ccc(-c2ccc(/C=N/Nc3nncc(-c4ccccc4)n3)o2)cc1	31.2%[59 µM]	-9.6%	-14.1%	43.9%	4.9%	5.6%
O=C1OC(c2cccs2)=N/C1=C/c1ccc(-c2cccc(C(=O)O)c2)o1	7.94µM*	25.1µM*	50.1µM*	?	-60.8%	?
CCCOc1ccc(CCCN=C(N)N)cc1Cl	4.5%	-4.5%	-8.6%	7.9%	-10.7%	1.4%
COc1ccc(CNC(=O)CNC(=O)c2ccc(Br)o2)cc1OC	·	-0.7%	-4.5%	20.7%	10.7%	0.9%
COc1ccccc1NC(=S)NCc1ccccn1	?	1.0%	-13.4%	15.2%	-18.3%	0.0%
O=C(CSc1nc(=O)n(CCCN2CCOCC2)c2c1CCCC2)Nc1ccc(Cl)cc1	-10.8%	-5.2%	-13.8%	-0.1%	·	3.9%
COc1ccc(CCC(=O)NCCS(=O)(=O)N2CCN(c3ccccc3OC)CC2)cc1	8.2%	4.4%	11.2%	19.0%	20.5%	6.5%
O=C(Nc1ccc2c(c1)OCCO2)c1cc2sccc2n1Cc1ccccc1	25.0%[0.501 µM]	?	-25.4%	5.1%	-1.6%	1.9%
CCCc1cc(=O)[nH]c(SCC(=O)N(CCOC)c2c(N)n(Cc3ccccc3)c(=O)[nH]c2=O)n1	50.1µM*	9.3%	-0.7%	49.3%	·	0.3%[0.505 µM]
Cc1cccc(-n2c(C)nc3cc(C(=O)NCc4ccc5c(c4)OCO5)ccc32)c1	44.7µM*	?	-34.5%	4.3%	-18.3%	2.6%
O=C(/C=C/c1ccccc1)Nc1ccc2c(c1)C(=O)NC2=O	-3.1%	-6.3%	-15.6%	33.5%	-5.5%	4.3%
O=C(CSc1ccc(-c2cccnc2)nn1)c1ccc([N+](=O)[O-])cc1	22.4µM*	-15.6%	-30.3%	-3.2%	-29.9%	5.3%
CCCCn1nnc(NC(=O)c2ccc(-c3ccccc3[N+](=O)[O-])o2)n1	?	-24.1%	-20.3%	11.1%	14.3%	0.0%
CC1CCCC(NC(=O)COC(=O)c2ccc3c(c2)OCCO3)C1C (centres undefined)	·	·	-5.1%	32.0%	·	0.4%
C=CCN(CC=C)S(=O)(=O)c1ccc(C(=O)Nc2nnc(COC)o2)cc1	22.8%[12.7 µM]	?	-28.4%	51.8%	11.1%	11.4%
COc1cc(OC)c2c(-c3ccccc3)cc(=O)oc2c1C(CCN1CCCC(C)C1)c1ccc(N(C)C)cc1 (centres undefined)	?	15.8µM*	11.2µM*	?	?	10.7%
Cc1cc(OC(C)C(=O)NCC2CCC(C(=O)O)CC2)c2c(C)c(C)c(=O)oc2c1 (centres undefined)	-10.1%[12.7 µM]	-20.8%	-8.8%	29.4%	6.8%	·
NC(=O)c1ccc(SCC(=O)OCC(=O)NCC2CCCCC2)c([N+](=O)[O-])c1	44.7µM*	8.1%	-6.4%	14.0%	·	·
SMILES	G9a block	BAZ2B block	JMJD2A Tudor inh	HP1b chromo inh	Sfp inh	TDP1 inh
CCOc1ccccc1NC(=O)CN1C(=O)C(=O)c2ccccc21	3.8%[59 µM]	-12.2%	-15.1%	29.3%	·	1.1%
CCc1c(C)nc2cc(-c3ccc(OC)c(OC)c3)nn2c1NCC1CC1	56.2µM*	-36.9%	?	-8.6%	22.4µM*	-5.6%
CCCCOc1ccc(Nc2cc(Cl)ccc2C(=O)O)cn1	30.1%[0.501 µM]	70.8µM*	?	-30.5%	9.9%	·
O=C1C(Cl)=C(N2CCC(C(=O)O)CC2)C(=O)c2ccccc21	50.1µM*	?	-25.8%	-2.6%	?	-5.5%
O=C(Cc1cccs1)Nc1ccc(S(=O)(=O)Nc2ncccn2)cc1	?	56.2µM*	79.4µM*	-6.7%	-3.0%	·
COc1ccc(N2CCN(Cc3cc(OC)c(O)c([N+](=O)[O-])c3)CC2)cc1	7.08µM*	50.1µM*	1µM*	15.8µM*	?	-2.7%
CCN(CC)C(=O)c1c(-c2ccccc2)oc2ccc(O)cc12	·	-14.7%	-17.2%	15.1%	5.4%	-12.1%
CC(OC(=O)c1ccc2c(c1)NC(=O)CS2)C(=O)c1ccc(F)cc1 (centres undefined)	·	·	-14.5%	5.1%[57 µM]	·	-4.3%
CSC1=C(C#N)C(CC(C)C)C(C(C)=O)=C(C)N1 (centres undefined)	50.1µM*	6.4%	12.3%	53.1%	9.0%	5.3%
Brc1c(CSc2nncn2-c2ccccc2)nc2ncccn12	56.2µM*	-36.1%	-1.9%	15.3%	15.3%	5.8%
CC1=NN(c2ccccc2)C(=O)/C1=C/c1cn(C)c2ccccc12	-47.7%	5.01µM*	6.31µM*	11.2µM*	-10.7%	4.7%
O=C(Nc1ccccc1Cl)[C@H](CSCc1ccccc1)N1Cc2ccccc2C1=O	-22.3%[59 µM]	-18.7%	-2.0%	38.2%	·	8.1%
Cc1ccc(CC(=O)Nc2ccc(C(=O)N3CCOCC3)cc2)cc1	17.8µM*	-19.4%	-1.4%	10.7%	-7.9%	4.8%
COc1ccccc1-n1c(CNC(=O)c2ccc(S(=O)(=O)N3CCOCC3)cc2)n[nH]c1=S	8.91µM*	?	20µM*	21.2%	-21.5%	-3.3%
Cc1ccc(C)c(S(=O)(=O)N2CCN(C(=O)C3CC3C)CC2)c1 (centres undefined)	1.9%	11.9%	-6.9%	28.5%	·	·
O=C(Cn1c(=O)n(-c2ccc(F)cc2)c(=O)c2sc3ccccc3c21)N1CCCC1	-21.3%[59 µM]	-16.8%	-20.2%	10.0%	·	3.8%
